Experimental data from PubChem BioAssay AID1851 (National Center for Advancing Translational Sciences (NCATS), 2009).
Screen size: about 16,000 compounds; about 5,700 (36%) were called active. Inconclusive results (about 24%) are left out. Calls come from the whole dose curve; as a rule, active = well fitted curve in the direction sought with a large enough effect; inconclusive = small, poorly fitted or top-dose-only effect, or effect the other way; inactive = no such curve, though single readings can be large or run the other way. Some of the results follow.

These molecules were tested against Cytochrome P450 1A2 (Homo sapiens) (UniProt P05177) (assay: Cytochrome panel assay with activity outcomes). Conditions: recombinant CYP, pro-luciferin dealkylation, luminescence, p450-cyp1a2; series mostly up to 57.1 µM; activity, negative = inhibition: at the top concentration.
Cytochrome P450 1A2 (Homo sapiens), sequence (P05177 whole entry, looked up): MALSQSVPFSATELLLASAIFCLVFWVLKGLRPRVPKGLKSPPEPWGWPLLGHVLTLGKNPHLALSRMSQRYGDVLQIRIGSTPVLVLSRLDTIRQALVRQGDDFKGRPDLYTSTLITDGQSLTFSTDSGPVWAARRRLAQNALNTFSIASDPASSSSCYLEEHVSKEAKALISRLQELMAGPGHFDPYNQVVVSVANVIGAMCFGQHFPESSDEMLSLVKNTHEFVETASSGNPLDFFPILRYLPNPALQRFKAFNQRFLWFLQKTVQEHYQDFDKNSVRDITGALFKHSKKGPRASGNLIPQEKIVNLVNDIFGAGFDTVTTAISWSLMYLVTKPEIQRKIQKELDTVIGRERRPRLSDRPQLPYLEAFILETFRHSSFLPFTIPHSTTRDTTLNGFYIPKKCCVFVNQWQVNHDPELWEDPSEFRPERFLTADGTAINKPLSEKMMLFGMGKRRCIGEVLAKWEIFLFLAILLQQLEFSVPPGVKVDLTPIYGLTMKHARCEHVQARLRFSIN
% is set by controls: 0 for no effect and ±100 for the full control effect.

AC50, active:
FC(F)(F)c1cnc(/C=C/Nc2ccccc2Cl)c(Cl)c1 1.41 µM
c1ccn(-c2ccc(N3CCOCC3)cc2)c1 0.251 µM
O=C(Nc1nnc(C2CC2)s1)C1Cc2ccccc2CN1S(=O)(=O)c1ccccc1F (configuration not stated) 12.6 µM
COc1ccccc1C(=O)NC(=S)N1CCCc2ccccc21 2.24 µM
Cc1c2c(nc3ccccc13)-c1cccc(=O)n1C2 0.1 µM
N#Cc1cccc(-c2nc(NCc3ccccc3)c3ccccc3n2)c1 0.398 µM
Cc1ccc2c(c1)N(CCC(=O)NCc1cccnc1)C(=O)CO2 3.16 µM
c1ccc2c(-n3ccnc3)nc(-c3ccoc3)nc2c1 0.501 µM
O=c1c2ccccc2nc2n1CC/C2=C\c1ccccc1[N+](=O)[O-] 3.16 µM
COC(=O)C1(C)C=C2C(=C(c3ccccc3)C(=O)C2C)CN1 (configuration not stated) 15.8 µM
CC(C)CCn1c(Oc2ccccc2Cl)nc2c1c(=O)n(C)c(=O)n2C 14.1 µM
CCCn1nc2cc(C(=O)NCc3ccc(C)cc3)ccc2c1OC 14.1 µM
CCCN(/C=N/c1sc2c(c1C#N)CCCCC2)CCC 14.1 µM
COc1ccc([N+](=O)[O-])cc1NCc1ccccc1C 2.82 µM
Cc1sc(NC(=O)C2CCCCC2)c(C#N)c1-c1ccccc1 5.01 µM
Cc1ccc(N2C(=O)CSC2c2cccnc2)cc1F (configuration not stated) 15.8 µM

activity, negative = inhibition, inactive:
Cn1c(=O)c2cc(S(=O)(=O)NCCC(=O)Nc3ccc(Cl)cc3)ccc2n(C)c1=O -4.77%
COc1ccc(C2C(=O)N(C3CCCCCC3)CC(=O)N2Cc2ccccc2)cc1OC (configuration not stated) -14.6%
COc1ccc(CN[C@H](C)C(=O)O)cc1 -2.04% [at 11.4 µM]
CC1(C)CC(=O)C([C@H]2C3=C(CC(C)(C)CC3=O)Oc3ccccc32)C(=O)C1 -6.77%
CN1CCN(/C=N/C2=C(C#N)C(c3ccccc3)C3=C(CC(C)(C)CC3=O)O2)CC1 (configuration not stated) -16.3%
CC1(C)[C@@H]2CC[C@]1(CC(=O)O)[C@H](Cl)C2 -14.2% [at 11.4 µM]
CCOC(=O)C1=NNC2(c3ccc(Cl)cc3)C(=O)N(c3cc(C)cc(C)c3)C(=O)C12 (configuration not stated) -0.857%
Cc1cc(N(CN2CCCC2=O)C(=O)c2ccc(F)cc2)no1 -6.57%
O=C(Oc1ccccc1)N1CCC2(CCCN(c3cccc(-c4ccccc4)c3)C2)CC1 -15.2%
Cc1ccccc1C(=O)N1CCN(c2ccc([N+](=O)[O-])c(NCc3ccco3)c2)CC1 -15.1%
C/C=C\C1=C(CO)C(=O)C2O[C@]2(CC=C(C)C)C1=O (some centres not stated) -6.49% [at 11.4 µM]
